# According to PubChem BioAssay AID1159580 (chemical genetic matrix, 2015):
# Among all 5,500 compounds or so, about 2,000 (36%) were called active. About 18% were inconclusive and are not listed. The list shows a part of the results. Values without a mark were called inactive. No stated cut-off is given here; in the data, active means normalized growth mostly below about 0.91 (no sharp cut-off); inconclusive means no clear call, values can overlap the other calls; inactive means mostly above about 0.92.
# Assay: chemical genetic growth profiling, strain panel (AID 1159580);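 further: tested at 20 µM; growth read once vehicle control cultures reached saturation at 30 °C; 1 = growth at the plate median or of vehicle wells; lower values mean less growth of the strain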
# Settings: growth OD
structure (smiles),measurement,setting,value
CCCCOc1ccc(C(=O)CCN2CCCCC2)cc1,normalized growth,"S. cerevisiae deletion strains, locus YJR066W, strain TOR1, hits give low values",0.67 (active)
same,normalized growth,"S. cerevisiae deletion strains, locus YJR075W, strain HOC1, hits give low values",0.66 (active)
same,normalized growth,"S. cerevisiae deletion strains, locus YKL009W, strain mrt4, hits give low values",0.902
same,normalized growth,"S. cerevisiae deletion strains, locus YKL068W, hits give low values",0.994
same,normalized growth,"S. cerevisiae deletion strains, locus YKL085W, strain MDH1 (second series), hits give low values",0.973
same,normalized growth,"S. cerevisiae deletion strains, locus YKL085W, strain MDH1, hits give low values",0.973
same,normalized growth,"S. cerevisiae deletion strains, locus YKL160W, strain elf1, hits give low values",0.918
same,normalized growth,"S. cerevisiae deletion strains, locus YKR001C, strain vps1, hits give low values",0.559 (active)
same,normalized growth,"S. cerevisiae deletion strains, locus YKR026C, strain gcn3, hits give low values",0.996
same,normalized growth,"S. cerevisiae deletion strains, locus YKR091W, strain srl3, hits give low values",0.999
same,normalized growth,"S. cerevisiae deletion strains, locus YLL001W, strain dnm1, hits give low values",0.428 (active)
same,normalized growth,"S. cerevisiae deletion strains, locus YLL026W, hits give low values",0.948
same,normalized growth,"S. cerevisiae deletion strains, locus YLL041C, strain sdh2, hits give low values",0.981
same,normalized growth,"S. cerevisiae deletion strains, locus YLR027C, strain aat2, hits give low values",0.888 (active)
same,normalized growth,"S. cerevisiae deletion strains, locus YLR039C, strain RIC1, hits give low values",0.426 (active)
same,normalized growth,"S. cerevisiae deletion strains, locus YLR058C, strain SHM2, hits give low values",0.85 (active)
same,normalized growth,"S. cerevisiae deletion strains, locus YLR102C, strain apc9, hits give low values",0.0845 (active)
same,normalized growth,"S. cerevisiae deletion strains, locus YLR113W, strain HOG1, hits give low values",1.03
same,normalized growth,"S. cerevisiae deletion strains, locus YLR221C, strain rsa3, hits give low values",0.952
same,normalized growth,"S. cerevisiae deletion strains, locus YLR258W, strain gsy2, hits give low values",0.95
same,normalized growth,"S. cerevisiae deletion strains, locus YLR262C, strain YPT6 (second series), hits give low values",0.662 (active)
same,normalized growth,"S. cerevisiae deletion strains, locus YLR262C, strain YPT6, hits give low values",0.523 (active)
same,normalized growth,"S. cerevisiae deletion strains, locus YLR268W, strain sec22, hits give low values",0.244 (active)
same,normalized growth,"S. cerevisiae deletion strains, locus YLR320W, strain mms22, hits give low values",0.565 (active)
same,normalized growth,"S. cerevisiae deletion strains, locus YLR330W, strain CHS5, hits give low values",0.0853 (active)
same,normalized growth,"S. cerevisiae deletion strains, locus YLR342W, strain FKS1 (second series), hits give low values",0.432 (active)
same,normalized growth,"S. cerevisiae deletion strains, locus YLR342W, strain FKS1, hits give low values",0.985
same,normalized growth,"S. cerevisiae deletion strains, locus YLR357W, strain rsc2, hits give low values",1.03
same,normalized growth,"S. cerevisiae deletion strains, locus YLR370C, strain arc18, hits give low values",0.85 (active)
same,normalized growth,"S. cerevisiae deletion strains, locus YLR371W, strain rom2, hits give low values",0.0987 (active)
same,normalized growth,"S. cerevisiae deletion strains, locus YLR384C, strain iki3, hits give low values",0.976
same,normalized growth,"S. cerevisiae deletion strains, locus YLR418C, strain cdc73, hits give low values",0.267 (active)
same,normalized growth,"S. cerevisiae deletion strains, locus YML016C, strain PPZ1, hits give low values",0.17 (active)
same,normalized growth,"S. cerevisiae deletion strains, locus YML032C, strain rad52, hits give low values",0.748 (active)
same,normalized growth,"S. cerevisiae deletion strains, locus YML120C, strain ndi1, hits give low values",0.973
same,normalized growth,"S. cerevisiae deletion strains, locus YML124C, strain tub3, hits give low values",0.552 (active)
same,normalized growth,"S. cerevisiae deletion strains, locus YMR058W, strain fet3, hits give low values",0.731 (active)
same,normalized growth,"S. cerevisiae deletion strains, locus YMR078C, strain ctf18, hits give low values",0.138 (active)
same,normalized growth,"S. cerevisiae deletion strains, locus YMR125W, strain sto1, hits give low values",0.927
same,normalized growth,"S. cerevisiae deletion strains, locus YMR129W, hits give low values",0.99
same,normalized growth,"S. cerevisiae deletion strains, locus YMR205C, strain PFK2, hits give low values",0.875 (active)
same,normalized growth,"S. cerevisiae deletion strains, locus YMR223W, strain ubp8, hits give low values",0.16 (active)
same,normalized growth,"S. cerevisiae deletion strains, locus YMR231W, strain pep5, hits give low values",0.972
same,normalized growth,"S. cerevisiae deletion strains, locus YMR263W, strain SAP30, hits give low values",0.916
same,normalized growth,"S. cerevisiae deletion strains, locus YMR307W, strain GAS1, hits give low values",0.727
same,normalized growth,"S. cerevisiae deletion strains, locus YNL067W, strain RPL9B, hits give low values",0.589 (active)
same,normalized growth,"S. cerevisiae deletion strains, locus YNL071W, strain lat1, hits give low values",0.567 (active)
same,normalized growth,"S. cerevisiae deletion strains, locus YNL153C, strain GIM3, hits give low values",0.839 (active)
same,normalized growth,"S. cerevisiae deletion strains, locus YNL183C, strain NPR1, hits give low values",0.435 (active)
same,normalized growth,"S. cerevisiae deletion strains, locus YNL209W, strain ssb2, hits give low values",0.981
same,normalized growth,"S. cerevisiae deletion strains, locus YNL233W, strain BNI4, hits give low values",0.167 (active)
same,normalized growth,"S. cerevisiae deletion strains, locus YNL248C, strain rpa49, hits give low values",0.645 (active)
same,normalized growth,"S. cerevisiae deletion strains, locus YNL250W, strain rad50, hits give low values",0.986
same,normalized growth,"S. cerevisiae deletion strains, locus YNL271C, strain bni1, hits give low values",0.94
same,normalized growth,"S. cerevisiae deletion strains, locus YNL298W, strain CLA4, hits give low values",0.96
same,normalized growth,"S. cerevisiae deletion strains, locus YNL307C, strain MCK1, hits give low values",0.0713 (active)
same,normalized growth,"S. cerevisiae deletion strains, locus YNL322C, strain KRE1 (second series), hits give low values",1.03
same,normalized growth,"S. cerevisiae deletion strains, locus YNR049C, strain mso1, hits give low values",0.693 (active)
same,normalized growth,"S. cerevisiae deletion strains, locus YNR052C, strain pop2, hits give low values",0.864 (active)
same,normalized growth,"S. cerevisiae deletion strains, locus YOL006C, strain TOP1, hits give low values",0.248 (active)
same,normalized growth,"S. cerevisiae deletion strains, locus YOL012C, strain htz1",0.354
same,normalized growth,"S. cerevisiae deletion strains, locus YOL147C, strain pex11, hits give low values",0.965
same,normalized growth,"S. cerevisiae deletion strains, locus YOR001W, strain rrp6, hits give low values",0.833 (active)
same,normalized growth,"S. cerevisiae deletion strains, locus YOR061W, strain CKA2, hits give low values",0.691 (active)
same,normalized growth,"S. cerevisiae deletion strains, locus YOR069W, strain VPS5, hits give low values",0.558 (active)
same,normalized growth,"S. cerevisiae deletion strains, locus YOR070C, strain gyp1, hits give low values",0.938
same,normalized growth,"S. cerevisiae deletion strains, locus YOR080W, strain dia2, hits give low values",0.975
same,normalized growth,"S. cerevisiae deletion strains, locus YOR083W, strain WHI5, hits give low values",0.952
same,normalized growth,"S. cerevisiae deletion strains, locus YOR106W, strain vam3, hits give low values",0.97
same,normalized growth,"S. cerevisiae deletion strains, locus YOR136W, strain idh2, hits give low values",0.0967 (active)
same,normalized growth,"S. cerevisiae deletion strains, locus YOR144C, strain elg1, hits give low values",0.994
same,normalized growth,"S. cerevisiae deletion strains, locus YOR184W, strain ser1, hits give low values",0.161 (active)
same,normalized growth,"S. cerevisiae deletion strains, locus YOR231W, strain MKK1, hits give low values",1.03
same,normalized growth,"S. cerevisiae deletion strains, locus YOR265W, strain rbl2, hits give low values",0.968
same,normalized growth,"S. cerevisiae deletion strains, locus YOR270C, strain vph1, hits give low values",0.275 (active)
same,normalized growth,"S. cerevisiae deletion strains, locus YOR290C, strain snf2, hits give low values",0.882
same,normalized growth,"S. cerevisiae deletion strains, locus YOR316C, strain cot1, hits give low values",0.0893 (active)
same,normalized growth,"S. cerevisiae deletion strains, locus YPL051W, strain arl3, hits give low values",0.894 (active)
same,normalized growth,"S. cerevisiae deletion strains, locus YPL055C, strain LGE1, hits give low values",0.683 (active)
same,normalized growth,"S. cerevisiae deletion strains, locus YPL078C, strain atp4, hits give low values",0.507 (active)
same,normalized growth,"S. cerevisiae deletion strains, locus YPL106C, strain sse1, hits give low values",1.1
same,normalized growth,"S. cerevisiae deletion strains, locus YPL240C, strain hsp82, hits give low values",1
same,normalized growth,"S. cerevisiae deletion strains, locus YPL241C, strain CIN2, hits give low values",0.882 (active)
same,normalized growth,"S. cerevisiae deletion strains, locus YPL256C, strain CLN2, hits give low values",1.01
same,normalized growth,"S. cerevisiae deletion strains, locus YPR119W, strain clb2, hits give low values",0.0832 (active)
same,normalized growth,"S. cerevisiae deletion strains, locus YPR141C, strain kar3, hits give low values",0.981
same,normalized growth,"S. cerevisiae deletion strains, locus YPR163C, strain tif3, hits give low values",0.23 (active)
same,normalized growth,"S. cerevisiae deletion strains, locus YPR167C, strain met16, hits give low values",0.206 (active)
same,normalized growth,"S. cerevisiae deletion strains, strain wtn01, hits give low values",0.372 (active)
same,normalized growth,"S. cerevisiae strains, strain wild type, hits give low values",0.647 (active)
